In PubChem BioAssay (EPA / NIEHS) one finds outcome and AC50 data, which are given here for 18 molecules.

One may read the AC50 as the concentration at which the activity in the assay is half-maximal.

Common to all, as to settings: mRNA level, 48 h; actives raise or lower the signal
Read-out in experiment [1]: Bcl-2 (BAX) gene, BAX (gene 581)
Description: LTEA_HepaRG_BAX: Life Technologies and Expression Analysis (LTEA) Assay for Bcl-2 (BAX) gene using HepaRG (AID 2283470). In short, it runs like this:
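Differentiated HepaRG cells exposed 48 h in serum-free induction medium, eight half-log concentrations from 100 uM, in duplicate, 0.5% DMSO vehicle. BAX mRNA by TaqMan qRT-PCR, normalised to ACTB, GAPDH and POLR2A.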

Read-out in experiment [2]: adenosine kinase (ADK) gene, ADK (gene 132)
Nature of the experiment: LTEA_HepaRG_ADK: Life Technologies and Expression Analysis (LTEA) Assay for adenosine kinase (ADK) gene using HepaRG (AID 2283471). Put shortly:
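Read-out is ADK transcript level measured by qRT-PCR and normalised to three housekeeping genes. Cells are human HepaRG, dosed for 48 h at up to 100 uM in 0.5% DMSO. Gain or loss of signal is fitted against DMSO controls.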

Read-out in experiment [3]: Alpha-fetoprotein (AFP) gene, AFP (gene 174)
Description: LTEA_HepaRG_AFP: Life Technologies and Expression Analysis (LTEA) Assay for Alpha-fetoprotein (AFP) gene using HepaRG (AID 2283472). In short, it runs like this: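 Differentiated human HepaRG cells exposed 48 h in serum-free induction medium, 8-point half-log series from 100 uM in 0.5% DMSO, duplicate. AFP mRNA by qRT-PCR, normalized to ACTB, GAPDH, POLR2A; bidirectional fit vs DMSO.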

Read-out in a further experiment: BCL2L11 (gene 10018)
Nature of the experiment: LTEA_HepaRG_BCL2L11: Life Technologies and Expression Analysis (LTEA) Assay for Bcl-2 (BCL2L11) gene using HepaRG (AID 2283473). Put shortly:
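Human hepatic HepaRG cultures are treated 48 h with test chemicals (maximum 100 uM, 0.5% DMSO vehicle). Expression of BCL2L11 is measured by qRT-PCR against ACTB, GAPDH and POLR2A, with activity in either direction scored relative to vehicle.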

Read-out in experiment [4]: Apolipoprotein A-V (APOA5) gene, APOA5 (gene 116519)
Description: LTEA_HepaRG_APOA5: Life Technologies and Expression Analysis (LTEA) Assay for Apolipoprotein A-V (APOA5) gene using HepaRG (AID 2283474). In short, it runs like this:
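Concentration-response of APOA5 expression in HepaRG: eight half-log doses to 100 uM, 48 h, qRT-PCR normalized to ACTB/GAPDH/POLR2A, bidirectional fitting with 0.5% DMSO as baseline.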

Read-out in experiment [5]: Apoptosis regulator Bcl-2 (Homo sapiens) (UniProt P10415)
Description: LTEA_HepaRG_BCL2: Life Technologies and Expression Analysis (LTEA) Assay for Bcl-2 gene using HepaRG (AID 2283475). In short, it runs like this:
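Differentiated human HepaRG cells in serum-free induction medium exposed 48 h, in duplicate, to 8-point half-log series from 100 uM in 0.5% DMSO. BCL2 mRNA by qRT-PCR (TaqMan/Fluidigm), normalized to ACTB, GAPDH, POLR2A; bidirectional fit against DMSO.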

Read-out in experiment [6]: Bcl-2 (BID) gene, BID (gene 637)
Description: LTEA_HepaRG_BID: Life Technologies and Expression Analysis (LTEA) Assay for Bcl-2 (BID) gene using HepaRG (AID 2283476). Put shortly: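 Gene expression by qRT-PCR in HepaRG cells after 48 h exposure, duplicate wells, eight half-log concentrations topping at 100 uM in 0.5% DMSO. Normalized to ACTB, GAPDH, POLR2A; bidirectional fitting relative to DMSO.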

Read-out in another experiment: Caspase-3 (Homo sapiens) (UniProt P42574)
Description: LTEA_HepaRG_CASP3: Life Technologies and Expression Analysis (LTEA) Assay for cysteine-aspartic acid protease (CASP3) using HepaRG (AID 2283477). Put shortly: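 Transcript-level assay: CASP3 mRNA in human HepaRG after 48 h treatment, eight half-log concentrations from 100 uM in 0.5% DMSO, quantified by qRT-PCR.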

Read-out in experiment [7]: Cytochrome P450 (CYP24A1), CYP24A1 (gene 1591)
Description: LTEA_HepaRG_CYP24A1: Life Technologies and Expression Analysis (LTEA) Assay for Cytochrome P450 (CYP24A1) using HepaRG (AID 2283478). Put shortly:
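Gene expression of CYP24A1 by TaqMan qRT-PCR in HepaRG after 48 h treatment, highest concentration 100 uM; activity fitted in both directions relative to DMSO vehicle.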

Read-out in experiment [8]: Cytochrome P450 (CYP1A2), CYP1A2 (gene 1544)
Description: LTEA_HepaRG_CYP1A2: Life Technologies and Expression Analysis (LTEA) Assay for Cytochrome P450 (CYP1A2) using HepaRG (AID 2283479). In short, it runs like this:
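In duplicate wells, HepaRG cultures maintained in 0.5% DMSO were treated 48 h across an 8-point, half-log series topping at 100 uM; phenobarbital (1 mM) served as induction control. Expression was read by qRT-PCR.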

Active and inactive are the calls of the source. The calls were made as follows: active = hit-call score of the fitted dose curve at least 0.9, where 1 is the maximum; inactive = score below 0.9.

Sequence of Caspase-3 (Homo sapiens) (P42574 whole entry, looked up): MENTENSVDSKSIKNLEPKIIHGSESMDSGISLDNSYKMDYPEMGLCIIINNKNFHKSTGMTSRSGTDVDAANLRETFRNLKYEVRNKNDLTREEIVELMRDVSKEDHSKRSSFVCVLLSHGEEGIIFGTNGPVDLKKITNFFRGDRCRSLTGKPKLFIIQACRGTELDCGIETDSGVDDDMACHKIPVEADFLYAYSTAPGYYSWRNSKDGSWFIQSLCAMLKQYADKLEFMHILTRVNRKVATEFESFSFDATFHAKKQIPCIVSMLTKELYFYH
Sequence of Apoptosis regulator Bcl-2 (Homo sapiens) (P10415 whole entry, looked up): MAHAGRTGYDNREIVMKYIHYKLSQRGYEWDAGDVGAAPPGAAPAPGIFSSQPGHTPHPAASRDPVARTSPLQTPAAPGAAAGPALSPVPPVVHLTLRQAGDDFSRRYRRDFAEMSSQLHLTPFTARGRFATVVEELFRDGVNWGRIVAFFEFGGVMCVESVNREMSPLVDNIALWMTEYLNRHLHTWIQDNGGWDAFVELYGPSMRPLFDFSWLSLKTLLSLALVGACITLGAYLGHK

On to `COP(=S)(OC)SCn1nnc2ccccc2c1=O`, for which the molecule was classed as inactive (in experiment [1]; in experiment [2]; in experiment [3]; with BCL2L11 (gene 10018); in experiment [4]; in [5]). Besides, the outcome (in [6]; in the experiment with Caspase-3 (Homo sapiens); in [7]) was inactive.

For the molecule `COc1ccc(-c2ccccc2)cc1NNC(=O)OC(C)C`, the call (in experiment [1]; in experiment [2]; in experiment [3]; with BCL2L11 (gene 10018); in experiment [4]; in [5]) was inactive. Also, the result (with Caspase-3 (Homo sapiens); in experiment [7]) was inactive.

On to `O=P(O)(O)CCCl`, for which the outcome (in experiment [1]; in experiment [2]; in experiment [3]; with BCL2L11 (gene 10018); in experiment [4]; in experiment [5]) was inactive. In addition, the outcome (in [6]; with Caspase-3 (Homo sapiens); in experiment [7]) was inactive.

Consider `CCNP(=S)(OC)O/C(C)=C/C(=O)OC(C)C` (stereo not given), for which the call (in [1]; in experiment [2]; in experiment [3]; in the experiment with BCL2L11 (gene 10018); in [4]; in experiment [5]) was inactive. Moreover, the molecule was classed as inactive (in the experiment with Caspase-3 (Homo sapiens); in experiment [7]).

Turning to `OC(c1ccc(Cl)cc1)(c1ccc(Cl)cc1)C(Cl)(Cl)Cl`, the AC50 in experiment [1] is 78.2 µM (active); in experiment [2], 74 µM (active); in experiment [4] it was 4.05 µM (active); in experiment [5], 86.4 µM (active); in [6] it was 85 µM (active); in the experiment with Caspase-3 (Homo sapiens) it was 50 µM (active). The molecule was classed as inactive (in experiment [3]; with BCL2L11 (gene 10018); in experiment [7]; in experiment [8]).

Take `CC(C)C1(C)N=C(c2ncccc2C(=O)O)NC1=O` (stereo not given): the molecule was classed as inactive (in experiment [1]; in experiment [2]; in experiment [3]; with BCL2L11 (gene 10018); in [4]; in experiment [5]). Besides, the outcome (in [6]; with Caspase-3 (Homo sapiens); in [7]; in [8]) was inactive.

With `Nc1c(Cl)c(Cl)nc(C(=O)O)c1Cl`, the call (in [1]; in experiment [2]; in experiment [3]; with BCL2L11 (gene 10018); in experiment [4]; in [5]) was inactive. Also, the molecule was called inactive (in experiment [6]; with Caspase-3 (Homo sapiens); in experiment [7]).

With `CCN(CC)C(=O)C(C)Oc1cccc2ccccc12` (stereo not given), the result (in [1]; in [2]; with BCL2L11 (gene 10018); in experiment [5]; in experiment [6]; with Caspase-3 (Homo sapiens)) was inactive. The call in experiment [7] was inactive. Also, the results for the half-maximal activity concentration (AC50) in [3], in experiment [4] and in experiment [8] were 73.6 µM (active), 79.3 µM (active) and 26.4 µM (active), respectively.

As to `Cc1c(COC(=O)[C@@H]2[C@H](/C=C(\Cl)C(F)(F)F)C2(C)C)cccc1-c1ccccc1`, the outcome (in [1]; in experiment [2]; with BCL2L11 (gene 10018); in experiment [4]; in [5]; with Caspase-3 (Homo sapiens)) was inactive. Moreover, the molecule was called inactive in experiment [7]. Also, the AC50 in experiment [3] is 50 µM (active).

For `O=c1n(Cl)c(=O)n(Cl)c(=O)n1Cl`, the result (in experiment [1]; in experiment [2]; in experiment [3]; with BCL2L11 (gene 10018); in [4]; in experiment [5]) was inactive. Moreover, the molecule was classed as inactive (in [6]; with Caspase-3 (Homo sapiens); in experiment [7]). Also, the AC50 in experiment [8] is 50 µM (active).

In the case of `CCOc1nc(F)cc2nc(S(=O)(=O)Nc3c(Cl)cccc3Cl)nn12`, the result (in [1]; with BCL2L11 (gene 10018); in [4]; in experiment [5]; in experiment [6]; with Caspase-3 (Homo sapiens)) was inactive. The molecule was called inactive in experiment [7]. The AC50 in experiment [2] is 41.3 µM (active); in [3], 25.3 µM (active).

Take `N#Cc1c(Cl)cccc1Cl`: the outcome (in [1]; in experiment [2]; in experiment [3]; in the experiment with BCL2L11 (gene 10018); in experiment [4]; in experiment [5]) was inactive. Moreover, the molecule was classed as inactive (in [6]; in the experiment with Caspase-3 (Homo sapiens); in experiment [7]; in [8]).

In the case of `Cc1cnc(C2=NC(C)(C(C)C)C(=O)N2)c(C(=O)O)c1` (stereo not given), the outcome (in experiment [1]; in experiment [2]; in [3]; with BCL2L11 (gene 10018); in experiment [4]; in [5]) was inactive. Further, the call (in experiment [6]; with Caspase-3 (Homo sapiens); in [7]; in experiment [8]) was inactive.

For `COC(=O)c1c(C(F)F)nc(C(F)(F)F)c(C2=NCCS2)c1CC(C)C`, the call (in experiment [1]; in [2]; in experiment [3]; with BCL2L11 (gene 10018); in experiment [4]; in experiment [5]) was inactive. Further, the result (in [6]; with Caspase-3 (Homo sapiens); in [7]) was inactive.

`CS(=O)(=O)c1ccc(C(=O)C2C(=O)CCCC2=O)c([N+](=O)[O-])c1`: the molecule was called inactive (in [1]; in experiment [2]; in [3]; in the experiment with BCL2L11 (gene 10018); in [4]; in experiment [5]). Besides, the call (in the experiment with Caspase-3 (Homo sapiens); in [7]) was inactive.

Turning to `CC(C)N1C(=O)c2ccccc2NS1(=O)=O`, the outcome (in experiment [1]; in experiment [2]; in experiment [3]; with BCL2L11 (gene 10018); in experiment [4]; in [5]) was inactive. Moreover, the call (in experiment [6]; in the experiment with Caspase-3 (Homo sapiens); in [7]) was inactive.

As for `COCC(=O)N(c1c(C)cccc1C)C(C)C(=O)OC` (stereo not given), the molecule was classed as inactive (in experiment [1]; in [2]; in [3]; with BCL2L11 (gene 10018); in experiment [4]; in [5]). Moreover, the molecule was classed as inactive (in experiment [6]; in the experiment with Caspase-3 (Homo sapiens); in [7]).

In the case of `O=C(O)c1c(Cl)ccc2cc(Cl)cnc12`, the molecule was classed as inactive (in experiment [1]; in [2]; in experiment [3]; with BCL2L11 (gene 10018); in [4]; in experiment [5]). The molecule was called inactive (in experiment [6]; in the experiment with Caspase-3 (Homo sapiens); in [7]; in [8]).
